Measured values taken from PubChem BioAssay.
Activity calls are given as the source filed them.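 Rule for the calls, unless noted: active = NADPH fluorescence slope more negative than the mean of all samples by about 3 SD, 99.7% confidence; inactive = the rest.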

How the values were obtained:
[1] = inhibitors of TNFa-induced NFkB p65 translocation, primary screen, imaging, HUVEC, MLSMR starter and 10KST1 sets (AID 438;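 active = inhibition above 20% together with a positive visual image hit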;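 note: compound added about 3h40 before a 20 min TNFalpha stimulation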;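 for inhibition: signal is the nuclear over cytoplasmic p65 intensity ratio per well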); details: HUVEC TNFa-induced p65 nuclear translocation; cell count: measured here: nuclei count (cytotoxicity indicator), at 2.08 µM; inhibition: at 2 µM, stronger effect = higher value, 0% TNFa-plus-vehicle, 100% no-TNFa wells
[2] = inhibitors of mutant huntingtin aggregation, primary screen, imaging, exon1htt(103Q)mCFP cells, high-content imaging (AID 483;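 active = visual image review flags a hit and inhibition of aggregation exceeds 20%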;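 note: compound exposure lasted 3 days before fixation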;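 for nuclei count: percent of the per-plate median nuclei count of sample wells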); details: exon1htt(103Q)mCFP cell line, aggregate imaging, at 2 µM; inhibition of aggregation: stronger effect = higher value; nuclei count: measured here: cell count, toxicity
[3] = inhibitors of E-selectin induction by TNFa, primary screen, imaging, HUVEC, immunofluorescence, MLSMR starter and 10KST1 sets (AID 487;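 active = visually confirmed hit in the image check and inhibition above 20%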;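 for inhibition: signal is fraction of cell area covered by stained E-selectin grains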;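 for nuclei count: 100% = median nuclei count of all wells on the same plate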); details: HUVEC TNFalpha-induced E-selectin immunofluorescence imaging, at 2 µM; inhibition: stronger effect = higher value; nuclei count: measured here: cell number, toxicity
[4] = biological target: Voltage-gated potassium channel subunit beta-2 (Rattus norvegicus) (UniProt P62483); experiment: KvBeta enzyme negative modulators, primary screen, biochemical, NADPH fluorescence (AID 622;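 active = fluorescence slope higher than the sample average by over 3 SD, cut at about -0.22 in these data, passing the limit was not always enough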;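 note: slope of raw intensity against log time taken from 70 to 1610 s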); details: recombinant KvBeta, 4-cyanobenzaldehyde reduction, at 10 µM, stronger effect = higher value
[5] = biological target: Voltage-gated potassium channel subunit beta-2 (Rattus norvegicus) (UniProt P62483); experiment: KvBeta positive modulators, primary screen, biochemical, NADPH fluorescence (AID 623); details: Recombinant KvBeta, NADPH fluorescence decrease slope, 10 min; at 10 µM; stronger effect = lower value;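 note: fluorescence intensity change per second fitted from 20 to 320 s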
[6] = biological target: Alpha-2C adrenergic receptor (Homo sapiens) (UniProt P18825); experiment: modulators of alpha2C/GIRK thallium flux, primary screen, cell-based, HEK293 alpha2C/GIRK1/2 (AID 624;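 active = fluorescence slope after compound addition differing from the mean of all screened samples at 99.7% confidence, in either direction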;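 note: slope of fluorescence ratio to pre-addition baseline per second over 15 to 24 s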); details: thallium flux BTC fluorescence, at 10 µM, actives lie on both sides
[7] = inhibitors of Sendai virus-induced IRF3 signaling, primary screen, TLR/RLR signaling modifier project, cell-based, Sendai virus stimulus, luciferase, 10K MLSCN set (AID 602276;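 active = inhibition at or above 50% at 10 µM; inactive = inhibition below 50%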;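 note: firefly luciferase from ISG56 promoter only with Renilla not read in this screen; 0% = Sendai virus plus DMSO and 100% = medium plus DMSO without virus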); details: HEK293 RL24 IRF3 luciferase reporter, at 10 µM, stronger effect = higher value
[8] = inhibitors of poly I:C-induced TLR3 signaling, primary screen, cell-based, poly I:C stimulus, luciferase, 10K MLSCN set (AID 602277;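 active = inhibition of the reporter signal at or above 50%; inactive = inhibition below 50%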); details: HEK293-TLR3 RL24 IRF3 luciferase reporter, at 10 µM, stronger effect = higher value

Chain of Voltage-gated potassium channel subunit beta-2 (Rattus norvegicus) (P62483 whole entry, looked up): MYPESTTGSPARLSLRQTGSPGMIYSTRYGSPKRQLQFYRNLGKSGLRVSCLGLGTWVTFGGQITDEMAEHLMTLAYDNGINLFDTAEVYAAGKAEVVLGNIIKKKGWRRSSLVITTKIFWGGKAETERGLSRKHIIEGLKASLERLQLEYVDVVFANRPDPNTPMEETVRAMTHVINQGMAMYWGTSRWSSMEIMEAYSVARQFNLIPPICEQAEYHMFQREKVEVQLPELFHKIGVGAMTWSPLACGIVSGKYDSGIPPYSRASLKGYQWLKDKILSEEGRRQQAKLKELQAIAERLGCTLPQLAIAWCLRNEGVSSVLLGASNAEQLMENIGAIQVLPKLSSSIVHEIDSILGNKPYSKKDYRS
Chain of Alpha-2C adrenergic receptor (Homo sapiens) (P18825 whole entry, looked up): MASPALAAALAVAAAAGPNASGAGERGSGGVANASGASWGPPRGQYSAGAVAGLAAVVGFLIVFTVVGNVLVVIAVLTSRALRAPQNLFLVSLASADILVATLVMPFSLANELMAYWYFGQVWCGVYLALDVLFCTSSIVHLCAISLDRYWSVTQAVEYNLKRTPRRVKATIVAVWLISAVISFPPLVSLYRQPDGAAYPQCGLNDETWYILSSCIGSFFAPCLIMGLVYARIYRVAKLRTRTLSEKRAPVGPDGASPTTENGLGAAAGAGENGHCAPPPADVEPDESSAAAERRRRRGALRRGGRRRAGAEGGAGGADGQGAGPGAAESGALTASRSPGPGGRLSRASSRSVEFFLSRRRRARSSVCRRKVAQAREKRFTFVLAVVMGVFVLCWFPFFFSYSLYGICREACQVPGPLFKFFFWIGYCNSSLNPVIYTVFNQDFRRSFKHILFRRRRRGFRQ

Row | Compound | cell count [1] | inhibition [1] | inhibition of aggregation [2] | nuclei count [2] | inhibition [3] | nuclei count [3] | fluorescence slope [4] | NADPH fluorescence slope [5] | slope [6] | inhibition [7] | inhibition [8]
1 | COc1ccc(CNC(=O)c2ccc(CN3CCOCC3)cc2)cc1 | 645 | -7.8% (inactive) | -5.7% (inactive) | 103% | 7.3% (inactive) | 147% | -0.472 (inactive) | -2.6e-05 (inactive) | 0.00567 (inactive) | 7.5% (inactive) | -5.55% (inactive)
2 | COc1ccc(OC)c(C2=NOC(C(=O)Nc3cc(C)nn3-c3ccccc3)C2)c1 (stereo not drawn) | 605 | 5.8% (inactive) | -4.1% (inactive) | 84.1% | 10.7% (inactive) | 107% | -0.605 (inactive) | -4.8e-05 (inactive) | 0.00657 (inactive) | 7.53% (inactive) | 19.2% (inactive)
3 | COc1ccc(CCn2c(-c3ccco3)nc3ccccc3c2=O)cc1OC | 425 | -0.6% (inactive) | 2.8% (inactive) | 107% | -99.5% (inactive) | 120% | -0.402 (inactive) | -6.5e-05 (inactive) | 0.00555 (inactive) | -9.43% (inactive) | -5.38% (inactive)
4 | Cc1ccc(S(=O)(=O)N2CCN(C(=O)CSc3nnnn3C)C2)cc1 | 348 | -14.6% (inactive) | 1.4% (inactive) | 92.8% | -89.7% (inactive) | 113% | -0.35 (inactive) | 5.7e-06 (inactive) | 0.00463 (inactive) | 6.82% (inactive) | 20.3% (inactive)
5 | Cc1cc(N2CCN(C)CC2)nc(N2CCOCC2)n1 | 692 | -9.4% (inactive) | -6.8% (inactive) | 125% | -24.5% (inactive) | 109% | -0.425 (inactive) | -4.1e-05 (inactive) | 0.00311 (inactive) | -2.65% (inactive) | 25.9% (inactive)
6 | Cn1c(=O)[nH]c(=O)c2c1nc(N1CCCCCC1)n2CCCSc1nc2ccccc2o1 | 256 | 4.7% (inactive) | -1.5% (inactive) | 102% | -64.8% (inactive) | 98.7% | -0.609 (inactive) | -4.5e-05 (inactive) | 0.00527 (inactive) | 14.2% (inactive) | 9.47% (inactive)
7 | Cc1nc(C)c2c(c1C(F)(F)F)-c1ccccc1C2(F)F | 397 | 3.9% (inactive) | -0.1% (inactive) | 108% | -30.7% (inactive) | 107% | -0.454 (inactive) | -8.2e-06 (inactive) | 0.00655 (inactive) | -9.52% (inactive) | 98.9% (active)
8 | CCn1nnnc1SCC(=O)N1CCOCC1 | 707 | 11.3% (inactive) | -2% (inactive) | 122% | -0.6% (inactive) | 122% | -0.637 (inactive) | 3.1e-06 (inactive) | 0.0034 (inactive) | 14.6% (inactive) | 8.47% (inactive)
9 | COC(=O)C1C(=O)C2=C(CC1C)NC(=O)CC2c1ccccc1 (stereo not drawn) | 285 | -14.6% (inactive) | 14.6% (inactive) | 92.8% | 48.6% (inactive) | 80.1% | -0.388 (inactive) | -4.9e-05 (inactive) | 0.00369 (inactive) | 9.64% (inactive) | 22.4% (inactive)
10 | CC(C)Cc1n[nH]c(=O)[nH]1 | 742 | -25.9% (inactive) | -10.2% (inactive) | 113% | -36.3% (inactive) | 120% | -0.543 (inactive) | -3.9e-05 (inactive) | 0.00544 (inactive) | -8.4% (inactive) | 1.42% (inactive)
11 | COc1ccc(/C=N/O)cc1COc1ccc(NC(C)=O)cc1 | 667 | 9.6% (inactive) | -10.6% (inactive) | 113% | -30.3% (inactive) | 64.4% | -0.589 (inactive) | -1.6e-05 (inactive) | 0.00667 (inactive) | 6.34% (inactive) | 10.2% (inactive)
12 | CCn1c(CSc2nnc(-c3cccnc3)n2-c2ccccc2C)nc2cc(C(=O)O)ccc21 | 463 | -13.1% (inactive) | 5.1% (inactive) | 101% | -22.2% (inactive) | 161% | -0.509 (inactive) | -0.000162 (inactive) | 0.00507 (inactive) | 2.24% (inactive) | 9.03% (inactive)
13 | S=C(c1ccc(N2CCOCC2)cc1)N1CCCCC1 | 375 | -1.3% (inactive) | 4.1% (inactive) | 111% | -68.1% (inactive) | 111% | -0.535 (inactive) | -2e-05 (inactive) | 0.00689 (inactive) | -29.8% (inactive) | -15.7% (inactive)
14 | O=C(c1ccc(Br)o1)N(Cc1ccccc1)c1ccccn1 | 386 | -5.9% (inactive) | 13.3% (inactive) | 102% | 5.4% (inactive) | 107% | -0.43 (inactive) | 5.2e-05 (inactive) | 0.00529 (inactive) | 5.65% (inactive) | -0.317% (inactive)
15 | CCn1c(SCC(=O)c2ccc(Cl)cc2)nnc1-c1ccoc1C | 352 | 0.2% (inactive) | -24% (inactive) | 110% | -69.1% (inactive) | 108% | -0.503 (inactive) | -6.2e-05 (inactive) | 0.00727 (inactive) | 3.62% (inactive) | 5.26% (inactive)
16 | CCN(CC)C(=O)COc1ccc2oc(C)c(C(=O)OC(C)C)c2c1 | 455 | 12.5% (inactive) | -21.2% (inactive) | 108% | -25.5% (inactive) | 126% | -0.42 (inactive) | 3.2e-05 (inactive) | 0.00275 (inactive) | 2.59% (inactive) | 17.4% (inactive)
17 | CC(C)c1nnc(NC(=O)Cc2cccs2)s1 | 640 | 3.4% (inactive) | 8.9% (inactive) | 114% | -47.3% (inactive) | 105% | -0.513 (inactive) | -1.8e-05 (inactive) | 0.00736 (inactive) | 0.388% (inactive) | 22.9% (inactive)
18 | Nc1scc(-c2ccncc2)c1Cl | 349 | -0.2% (inactive) | 23% (inactive) | 94.4% | -2.4% (inactive) | 107% | -0.386 (inactive) | 1.9e-05 (inactive) | 0.00535 (inactive) | -19.6% (inactive) | -65.9% (inactive)
19 | COc1ccc(CCNc2oc(-c3ccco3)nc2C#N)cc1 | 560 | 15.1% (inactive) | 0.7% (inactive) | 103% | 35.2% (inactive) | 84.1% | -0.605 (inactive) | -3.5e-05 (inactive) | 0.00388 (inactive) | -0.514% (inactive) | -18.9% (inactive)
20 | C/C(=C\C(=O)c1ccc(F)cc1)Nc1ccc(N2CCOCC2)cc1 | 412 | -7.9% (inactive) | 20.9% (inactive) | 86.5% | -1.4% (inactive) | 99.6% | -0.532 (inactive) | 3.5e-06 (inactive) | 0.00495 (inactive) | -13.9% (inactive) | -43.6% (inactive)
21 | Cc1nc(NC2=NCN(CCN3CCOCC3)CN2)nc2c(C)cccc12 | 417 | 4.5% (inactive) | -1.2% (inactive) | 72.4% | -24.5% (inactive) | 108% | -0.419 (inactive) | -3.7e-05 (inactive) | 0.00391 (inactive) | 23.8% (inactive) | 41.1% (inactive)
22 | CC1Cc2nc(SCC(=O)N3CCCc4ccccc43)n(C)c(=O)c2S1 (stereo not drawn) | 647 | 0.5% (inactive) | -0.9% (inactive) | 46.7% | 5.3% (inactive) | 118% | -0.543 (inactive) | -1.5e-05 (inactive) | 0.00618 (inactive) | 6% (inactive) | 20.4% (inactive)
23 | CC(C)(C)NC(=O)CN(C(=O)C1CSC(=O)C1)c1ccc2c(c1)OCCO2 (stereo not drawn) | 612 | 2.9% (inactive) | 7.5% (inactive) | 95.8% | 7.1% (inactive) | 108% | -0.362 (inactive) | -6.7e-05 (inactive) | 0.00456 (inactive) | -11.9% (inactive) | -7.89% (inactive)
24 | CC1CCCCN1CCNC(=O)C1CCN(S(=O)(=O)c2cccc3cccnc23)CC1 (stereo not drawn) | 450 | -0.8% (inactive) | 5.9% (inactive) | 72.5% | -54.5% (inactive) | 105% | -0.522 (inactive) | -4e-05 (inactive) | 0.00613 (inactive) | 6.15% (inactive) | 39.6% (inactive)
25 | CCN(C(C)=O)c1nnc(CSc2nc3ccccc3s2)s1 | 531 | -15.2% (inactive) | 10.2% (inactive) | 96.4% | -11.6% (inactive) | 119% | -0.475 (inactive) | 2.8e-05 (inactive) | 0.00523 (inactive) | -76.7% (inactive) | -233% (inactive)
26 | CCOC(OCC)P(=O)(C(C)C)C(C)C | 491 | 6% (inactive) | -0.1% (inactive) | 93.4% | -53.6% (inactive) | 134% | -0.443 (inactive) | 4e-05 (inactive) | 0.00549 (inactive) | 17.5% (inactive) | 17.3% (inactive)
27 | O=C1CCCCCC1C1(O)C(=O)Nc2ccccc21 (stereo not drawn) | 349 | 10% (inactive) | -6% (inactive) | 101% | -26.3% (inactive) | 116% | -0.424 (inactive) | 4e-05 (inactive) | 0.00358 (inactive) | 9.01% (inactive) | 29% (inactive)
28 | CCn1c(SCC(=O)Nc2ccccc2F)nc2c(c1=O)SC(C)C2 (stereo not drawn) | 339 | -2.2% (inactive) | -3.7% (inactive) | 104% | -2% (inactive) | 117% | -0.554 (inactive) | -3.3e-06 (inactive) | 0.00612 (inactive) | 3.68% (inactive) | 8.8% (inactive)
